Screens as filed in PubChem.
PrP 5UTR inh = inhibition of PrP 5' UTR reporter expression | inhibition, % (test concentration not listed) | cell-based PrP 5' UTR mRNA reporter, plate reader | hit rate 0.35% among 340,000; in the data active = inhibition above about 52%; also: 0 = median of the neutral control wells
TcdB inh = TcdB glycohydrolase inhibitors, primary screen, biochemical, single point, plate reader | TcdB glycohydrolase enzymatic assay | AID 652162, 2013 | hit rate 0.24% among 350,000 | Toxin B (Clostridioides difficile), P18177 | inhibition, % at 9.99 µM; in the data active = inhibition above about 10%
Yp Topo-I inh = Yersinia pestis topoisomerase I inhibitors, primary screen, biochemical, cleavage product accumulation, plate reader, single point; Y. pestis Topo-I cleavage product accumulation; activity, % at 10 µM; hit rate 0.064% among 360,000; AID 504884, 2011; in the data active = activity above about 50%, passing the limit was not always enough
Mtb BioA inh = M. tuberculosis BioA enzyme inhibitors, primary screen, biochemical, plate reader, single point, HTS | inhibition, % at 9.99 µM | AID 602481, 2012 | purified M. tuberculosis BioA enzyme | hit rate 0.096% among 360,000; in the data active = inhibition above about 40%
An asterisk follows results filed as active; nt = not tested or not shown; + = active, no number. Compounds with a hit are over-represented: about 0.57% of the library has one in this group of screens.

SMILES	PrP 5UTR inh	TcdB inh	Yp Topo-I inh	Mtb BioA inh
C=C1CCN(Cc2ccccc2)S(=O)(=O)c2ccccc21	-15.6	11.0*	10.1	1.3
CCOC(=O)c1c(C)[nH]c(C)c1C(=O)COC(=O)/C=C/c1ccco1	0.1	10.4*	-2.8	1.2
Cc1ccc(S(=O)(=O)/N=C(\N)Nc2nc(C)c3ccc(C)cc3n2)cc1	-34.5	nt	12.3	nt
COc1ccc(/C=N/NC(=O)c2[nH]c3ccc(Br)cc3c2-c2ccccc2)c(C(=O)O)c1OC	-23.5	-1.5	8.2	2.0
O=C(C[C@@H]1CC[C@@H]2[C@H](COC[C@H](O)CN2S(=O)(=O)c2ccccc2)O1)NCc1ccc2c(c1)OCO2	nt	-0.1	nt	-0.4
O=C(C[C@@H]1C=C[C@H](NS(=O)(=O)c2ccc(F)cc2)[C@@H](CO)O1)NC1CCCCC1	nt	0.0	nt	-3.2
COc1ccc(/C=C/c2nc3ccccc3n2C)cc1	0.7	13.3*	11.7	nt
COc1ccc(-c2cn3cc(C)ccc3n2)cc1F	-0.9	20.2*	10.0	1.5
Cc1ccn(CCC(=O)NC2CC(C)(C)Cc3c2cnn3-c2ccccc2C)n1 (stereo unspecified)	-13.7	10.1*	14.7	0.3
COc1ccc(C2/C(=C(/O)c3ccccc3)C(=O)C(=O)N2CCN2CCOCC2)c(OC)c1 (stereo unspecified)	-19.4	nt	1.8	-1.1
CCNC(=O)C[C@H]1CC[C@@H]2[C@H](COC[C@H](O)CN2C(=O)Nc2ccc3c(c2)OCO3)O1	nt	-3.6	nt	-1.6
O=C(C1CCC1)N1CC(=O)N2[C@H](C1)[C@H](c1ccc(C#Cc3cccc(F)c3)cc1)[C@@H]2CO	nt	-0.2	nt	nt
O=S(=O)(NC1CCCC1)c1ccc(S(=O)(=O)NC2CCCC2)cc1	-44.8	nt	2.8	-1.1
Cc1ccc(S(=O)(=O)c2c(CO)c(-c3ccccc3)nn2C)cc1	-18.4	1.2	15.1	nt
CC(=O)N(C)C[C@H]1Oc2ncc(C#Cc3cccnc3)cc2C(=O)N([C@H](C)CO)C[C@H]1C	nt	-0.6	nt	3.6
Cc1ccc(NC(=O)Cn2cc(C(=O)C3CC3)c3ccccc32)c(C)c1	-2.8	2.0	76.4*	-0.8
CC(=O)C[C@H]1c2ccccc2S(=O)(=O)N1C1CCCCC1	-5.0	14.4*	1.5	-1.0
O=C([C@H]1[C@H](CO)[C@H]2Cn3c(ccc(-c4ccccc4)c3=O)[C@@H]1N2CCC(F)(F)F)N1CCOCC1	nt	nt	nt	-1.6
Cc1noc(C)c1S(=O)(=O)N(C)C[C@H]1OCCCC[C@H](C)Oc2ccc(NC(=O)Nc3ccccc3)cc2C(=O)N([C@H](C)CO)C[C@H]1C	nt	0.0	nt	0.8
CN1CCN(C(CNC(=O)c2ccc(Br)o2)c2ccc(F)cc2)CC1 (stereo unspecified)	-6.3	12.5*	-0.7	0.0
COc1cccc(C#Cc2ccc([C@H]3[C@@H](CO)N4C(=O)CN(C(=O)C5CC5)C[C@@H]34)cc2)c1	nt	1.0	nt	nt
CCN(CC)c1ccc2cc(-c3nc4ccccc4n3C)c(=O)oc2c1	-17.0	nt	-0.5	nt
C[C@@H]1CN([C@H](C)CO)S(=O)(=O)c2ccc(C3=CCCCC3)cc2O[C@@H]1CN(C)S(=O)(=O)c1ccc(F)cc1	nt	0.5	nt	1.4
CN(C)Cc1cn(CC[C@@H]2CC[C@H](N)[C@@H](CO)O2)nn1	nt	-0.2	nt	-1.4
COC(=O)c1sc2nc(SCc3cccc(Cl)c3)n(N)c(=O)c2c1C	-23.0	0.9	8.5	nt
SMILES	PrP 5UTR inh	TcdB inh	Yp Topo-I inh	Mtb BioA inh
Cc1cc(N2C(=O)C(O)=C(C(=O)c3cc4ccccc4o3)C2c2cccc(Br)c2)no1 (stereo unspecified)	-6.9	1.0	77.9*	0.4
CCCCCn1c(N2CCC(Cc3ccccc3)CC2)nc2c1c(=O)[nH]c(=O)n2C	-4.8	nt	44.4	-0.1
COc1ccccc1-c1cn[nH]c1-c1ccc(O)cc1O	-1.1	13.6*	3.0	1.8
C/C=C/c1ccc(O)c(OC)c1	-9.5	-7.8	-2.4	0.2
COCC(=O)N1CC[C@@H]2[C@H]1c1cc(-c3ccccc3)ccc1N(C)[C@H]2CO	nt	10.7*	nt	nt
Nc1n[nH]c(N)c1N=Nc1ccccc1F	1.3	-0.9	-4.8	-0.7
C[C@H](CO)N1C[C@H](C)[C@H](CN(C)C(=O)Nc2ccccc2)Oc2ccc(NC(=O)CCC(F)(F)F)cc2CC1=O	nt	0.2	nt	1.3
O=C(NC(=S)Nc1ccc(N2CCOCC2)cc1)c1ccccc1	-30.5	23.1*	0.1	1.9
COCC(=O)N[C@@H]1CC[C@@H](CC(=O)NCc2ccccc2OC)O[C@H]1CO	nt	0.6	nt	-2.2
COCC(=O)Nc1ccc2c(c1)C(=O)N(C)C[C@@H](OC)[C@@H](C)CN(C(=O)c1ccccn1)[C@H](C)CO2	nt	0.4	nt	3.5
COc1cc(/C=N/NC(=O)c2cccc([N+](=O)[O-])c2)ccc1O	23.2	12.0*	-0.8	nt
COc1ccc(NS(=O)CCCc2ccccc2)cc1 (stereo unspecified)	nt	10.7*	nt	1.7
Cc1cc(C=C2C(=O)c3ccccc3C2=O)c(C)n1-c1ccc(C(=O)O)cc1	-29.2	26.7*	8.5	nt
CN(C)S(=O)(=O)c1ccc(C(=O)NCc2ccccc2)cc1	-11.5	nt	2.1	nt
Cc1ccc(C(=O)NCCn2cc(SCC(=O)Nc3cc(C)on3)c3ccccc32)cc1	8.8	15.1*	5.2	-0.6
CCCC(=O)Nc1cccc(S(=O)(=O)N(C)c2ccccc2)c1	-6.8	nt	3.8	1.2
Cn1c(=O)[nH]c(=O)c2c1nc(N1CCCCCC1)n2Cc1cccc2ccccc12	-5.3	nt	63.4*	nt
Cc1ccccc1Nc1n[nH]c(=S)s1	nt	2.1	1.3	-1.6
COc1cc(/C=C(/NC(=O)c2ccccc2)C(=O)Nc2ccc(O)cc2)c([N+](=O)[O-])cc1OC	-35.5	13.2*	-12.7	nt
Cc1ccc(Oc2c(CO)c(-c3ccccc3)nn2C)cc1	-20.8	12.0*	11.4	nt
C[C@H]1CN([C@@H](C)CO)C(=O)c2cc(NC(=O)Cn3cnnn3)ccc2O[C@H]1CN(C)S(=O)(=O)c1ccc(Cl)cc1	nt	-3.2	nt	nt
Cc1ccccc1Cn1cc(CCC(=O)N2CCOCC2)c2ccccc21	-12.0	0.2	53.7*	nt
CCCNC(=O)Nc1ccc2c(c1)C(=O)N(C)[C@@H]1CC[C@H](CC(=O)NC3CCC3)O[C@H]1CO2	nt	18.7*	nt	-0.7
O=C(Cc1ccccc1)CC(CC(=O)c1ccccc1)c1ccccc1 (stereo unspecified)	nt	1.7	56.2*	-0.9
Oc1ccc(-c2nc3cnccn3c2Nc2ccc3c(c2)OCCO3)cc1	-17.2	20.2*	-5.4	21.5
CCOc1ccc(S(=O)(=O)NCCC(=O)NCc2ccccn2)cc1	-110.7	11.2*	10.0	nt
CO[C@@H]1CN(C)C(=O)c2ccc(NS(=O)(=O)c3ccccc3)cc2OC[C@H](C)N(Cc2nccs2)C[C@@H]1C	nt	0.9	nt	-0.3
